# Assay results from PubChem BioAssay (NCATS).
# Values joined by “and” are separate entries in the source; they are usually repeats but may differ in a detail not shown here. Identical values can stand only once. Results filed as inconclusive are left out. Where a call stands in place of a potency, no number is given. Active and inactive are the calls of the source. Unless noted, the call rests on the fitted dose curve; in most records, active means well fitted curve in the direction sought with a large enough effect; inconclusive means small, poorly fitted or top-dose-only effect, or another doubt; inactive means no such curve, though single readings can be large; an effect the other way counts as inactive or inconclusive.
# Key:
# [1] = qHTS Assay for Lipid Storage Modulators (AID 1519; calls by dose curve); settings: Drosophila S3 cells, BODIPY lipid droplet/cell ratio, laser cytometry, cells loaded with oleic acid; for activity change, negative = inhibition: at 57.5 µM (top of the series)
# Summary of the method: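 Cells seeded at 5,000 per well were treated with compounds over a concentration series and loaded with oleic acid (400 uM, as added). Lipid droplet fluorescence (488 nm excitation, 500-530 nm channel) was read by laser-scanning cytometry and normalized to 20 uM Triacsin C.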
# [2] = biological target: DNA repair nuclease/redox regulator APEX1 (Homo sapiens) (UniProt P27695); assay: qHTS Validation Assay for Inhibitors of the Human Apurinic/apyrimidinic Endonuclease 1 (APE1) (AID 1705;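 further: TAMRA fluorescence gain over two minutes as APE1 cuts a quenched THF abasic duplex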); settings: purified APE1 endonuclease activity, fluorescence, titration; series mostly up to 57.1 µM
# Sequence of DNA repair nuclease/redox regulator APEX1 (Homo sapiens) (P27695 whole entry, looked up): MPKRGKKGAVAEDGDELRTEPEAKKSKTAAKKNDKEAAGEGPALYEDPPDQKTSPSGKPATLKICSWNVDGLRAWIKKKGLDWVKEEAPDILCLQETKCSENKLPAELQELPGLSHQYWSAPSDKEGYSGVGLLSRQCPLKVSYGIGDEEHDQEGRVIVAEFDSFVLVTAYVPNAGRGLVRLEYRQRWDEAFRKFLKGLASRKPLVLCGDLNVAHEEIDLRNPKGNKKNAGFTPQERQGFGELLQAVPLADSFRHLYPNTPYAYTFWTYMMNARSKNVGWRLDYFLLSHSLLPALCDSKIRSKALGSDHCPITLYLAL
# Summary of the method: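 Endonuclease activity of human APE1 is followed as dequenching when the enzyme incises a tetrahydrofuran abasic site in a short duplex labelled 5'-TAMRA/3'-BHQ-2 (50 nM final), after 15 min enzyme–compound preincubation at room temperature.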
# [3] = biological target: Endonuclease 4 (Escherichia coli (strain K12)) (UniProt P0A6C1); assay: Counterscreen for APE1 Inhibitors: qHTS Validation Assay for Inhibitors of Endonuclease IV (AID 1708); settings: E. coli endonuclease IV, DNA cleavage fluorescence; series mostly up to 57.1 µM
# Summary of the method: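 Cleavage of a quenched abasic-site DNA duplex (50 nM, 5'-TAMRA, 3'-BHQ-2) by 2 nM enzyme is followed as fluorescence increase. Compounds are preincubated with enzyme 15 min at room temperature before substrate addition.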
# [4] = qHTS for differential inhibitors of proliferation of Plasmodium falciparum line GB4 (AID 1816); settings: Potency: Plasmodium falciparum GB4 proliferation inhibition; series mostly up to 28.7 µM;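 further: parasite growth measured after 72 h incubation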; further: potency means the concentration at half of the fitted maximal effect
# [5] = qHTS for differential inhibitors of proliferation of Plasmodium falciparum line 3D7 (AID 1876); further: potency means the concentration at half of the fitted maximal effect; settings: P. falciparum 3D7 proliferation inhibition; series mostly up to 28.7 µM
# [6] = qHTS for differential inhibitors of proliferation of Plasmodium falciparum line D10 (AID 1877); settings: series mostly up to 28.7 µM;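 further: parasites grown with compound for 72 h before DNA staining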; further: potency means the concentration at half of the fitted maximal effect
# [7] = qHTS for differential inhibitors of proliferation of Plasmodium falciparum line Dd2 (AID 1882); settings: Potency: Plasmodium falciparum Dd2 proliferation inhibition; series mostly up to 28.7 µM; further: nearly all actives have a fitted effect of over 65% in size; further: potency means the concentration at half of the fitted maximal effect;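 on activity change, negative = inhibition: compound exposure of 72 h on infected erythrocytes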
# Summary of the method: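 SYBR Green I DNA fluorescence read-out, ex 485/em 535 nm. Signals were normalized to 0.29 uM artemisinin and DMSO wells, then corrected using vehicle-only plates flanking each stack. Parasite growth ran 72 h in erythrocytes before lysis.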
# [8] = qHTS for differential inhibitors of proliferation of Plasmodium falciparum line W2 (AID 1883); settings: Potency: Plasmodium falciparum W2 proliferation inhibition; series mostly up to 28.7 µM;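 further: parasites grown with compound for 72 h before lysis and staining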; further: potency means the concentration at half of the fitted maximal effect
# [9] = qHTS for differential inhibitors of proliferation of Plasmodium falciparum line HB3 (AID 1886); settings: Potency: Plasmodium falciparum HB3 proliferation inhibition; series mostly up to 28.7 µM;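 further: parasites grown with compound for 72 h before SYBR Green readout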; further: potency means the concentration at half of the fitted maximal effect
# [10] = qHTS Assay for Modulators of Human Peripheral Myelin Protein 22 (PMP22) Expression/Activity (AID 1967; active means well fitted curve in the direction sought with a large enough effect in the signal ratio; the % refers to the signal ratio); settings: Cell-based PMP22 reporter, dual-color luciferase ratio, 0% = compound-free control cells, mouse Pmp22 promoter in mouse Schwann cells; series mostly up to 115 µM
# Summary of the method: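 Quantitative HTS in a mouse Schwann cell line expressing dual click beetle luciferases: Pmp22 promoter (green) and control EF-alpha promoter (red). After 24h treatment, corrected green/red signal ratio gave %Activity relative to untreated cells.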
# [11] = biological target: Ferritin light chain (Equus caballus) (UniProt P02791); assay: qHTS Validation Assay for Identification of Novel General Anesthetics (AID 2323); settings: horse apoferritin, anesthetic-site fluorescent probe displacement; series mostly up to 76.9 µM
# Sequence of Ferritin light chain (Equus caballus) (P02791 2-175 limits assumed): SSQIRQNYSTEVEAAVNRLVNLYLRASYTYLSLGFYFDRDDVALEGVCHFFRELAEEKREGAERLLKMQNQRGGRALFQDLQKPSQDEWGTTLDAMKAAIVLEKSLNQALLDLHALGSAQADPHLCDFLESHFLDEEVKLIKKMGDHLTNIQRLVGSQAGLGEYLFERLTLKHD
# Summary of the method: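 Apoferritin from horse spleen (10 uM) was mixed with 1-aminoanthracene at 50% saturation in PBS, then compounds were added. After 10 min at room temperature, fluorescence was read (ex 380 nm, em 535 nm) and normalized to free-probe and complex controls.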
# [12] = biological target: ATP-dependent DNA helicase Q1 (Homo sapiens) (UniProt P46063); assay: qHTS Validation Assay for Inhibitors of RecQ-Like Dna Helicase 1 (RECQ1) (AID 2353); settings: recombinant RECQ1 helicase DNA unwinding assay; series mostly up to 25.6 µM
# Sequence of ATP-dependent DNA helicase Q1 (Homo sapiens) (P46063 whole entry, looked up): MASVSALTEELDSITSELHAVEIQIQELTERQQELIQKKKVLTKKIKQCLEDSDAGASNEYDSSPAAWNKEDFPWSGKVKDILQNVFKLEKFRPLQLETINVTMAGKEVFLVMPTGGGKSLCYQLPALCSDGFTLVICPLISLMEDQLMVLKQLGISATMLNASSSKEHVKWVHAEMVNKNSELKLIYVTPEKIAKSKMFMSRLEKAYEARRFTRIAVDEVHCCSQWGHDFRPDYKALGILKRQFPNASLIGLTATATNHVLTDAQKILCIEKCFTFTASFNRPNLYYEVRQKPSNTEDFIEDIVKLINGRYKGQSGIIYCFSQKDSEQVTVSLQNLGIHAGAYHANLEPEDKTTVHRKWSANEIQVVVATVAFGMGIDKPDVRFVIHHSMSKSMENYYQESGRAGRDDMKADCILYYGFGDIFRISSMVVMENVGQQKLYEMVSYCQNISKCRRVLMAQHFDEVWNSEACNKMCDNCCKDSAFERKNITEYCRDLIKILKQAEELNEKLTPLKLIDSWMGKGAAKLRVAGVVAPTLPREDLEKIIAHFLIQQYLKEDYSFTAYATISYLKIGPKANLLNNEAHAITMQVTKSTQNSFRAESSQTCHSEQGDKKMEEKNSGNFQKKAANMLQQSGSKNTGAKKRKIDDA
# Summary of the method: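 50 nM RECQ1T1 preincubated 15 min with compound in Tris pH 8.0 buffer with MgCl2, DTT, Tween-20 and 2.5 ug/ml poly(dI-dC); started with 200 nM TAMRA/BHQ-2 forked duplex and 2 mM ATP. Unwinding read as fluorescence (525/598 nm), two reads 2 h apart.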
# [13] = High Content Imaging Cell-Based qHTS for Inhibitors of the mTORC1 Signaling Pathway in MEF (Tsc2-/-, p53-/-) Cells (AID 2666); settings: series mostly up to 38.3 µM;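 further: percent of cells scored positive for phospho-rpS6 Ser235/236 immunostaining by imaging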
# Summary of the method: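 Phospho-rpS6 (Ser235/236) immunofluorescence, normalized and scored as % positive cells using rapamycin and DMSO controls, was read in empty-vector Tsc2-/-, p53-/- MEFs after 24 h compound exposure at 37 C; propidium iodide counted cells.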
# [14] = qHTS for differential inhibitors of proliferation of Plasmodium falciparum line 7G8 (AID 1815); settings: Plasmodium falciparum 7G8 proliferation inhibition; series mostly up to 28.7 µM;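 further: parasite growth measured after three days of incubation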; further: potency means the concentration at half of the fitted maximal effect
# [15] = Cytometric Cell-Based qHTS for Inhibitors of the mTORC1 Signaling Pathway in MEF (Tsc2-/-, p53-/-) Cells (AID 2660); settings: mTORC1 pathway cytometry; series mostly up to 38.3 µM;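 further: percent of cells above a phospho-rpS6 to PI ratio cutoff in each well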
# Summary of the method: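 Immunofluorescence qHTS of rpS6 Ser235/236 phosphorylation: MEFs (Tsc2-/-, p53-/-) treated 24 h, 37 C, in DMEM + 10% FBS. Alexa-488 signal normalized to PI count, referenced to rapamycin (7.5 nM) and DMSO; PI cell number recorded for viability.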
# [16] = Counterscreen for APE1 Inhibitors: Fluorescent Dye Displacement Validation Assay (AID 1707); settings: fluorescent dye displacement from DNA; series mostly up to 57.1 µM
# Summary of the method: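 Compounds are scored by their ability to displace Thiazole Orange (250 nM) from a 50 nM TAMRA-tagged duplex bearing a tetrahydrofuran abasic site. Buffer is 50 mM Tris-HCl pH7.5, 50mM NaCl, 2 mM MgCl2, 0.01% Tween-20.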
# [17] = biological target: RecQ-like DNA helicase BLM (Homo sapiens) (UniProt P54132); assay: qHTS Validation Assay for Inhibitors of Bloom's syndrome helicase (BLM) (AID 2364); settings: BLM helicase DNA unwinding, fluorescence, in vitro; series mostly up to 57.1 µM; further: potency means the concentration at half of the fitted maximal effect
# Sequence of RecQ-like DNA helicase BLM (Homo sapiens) (P54132 whole entry, looked up): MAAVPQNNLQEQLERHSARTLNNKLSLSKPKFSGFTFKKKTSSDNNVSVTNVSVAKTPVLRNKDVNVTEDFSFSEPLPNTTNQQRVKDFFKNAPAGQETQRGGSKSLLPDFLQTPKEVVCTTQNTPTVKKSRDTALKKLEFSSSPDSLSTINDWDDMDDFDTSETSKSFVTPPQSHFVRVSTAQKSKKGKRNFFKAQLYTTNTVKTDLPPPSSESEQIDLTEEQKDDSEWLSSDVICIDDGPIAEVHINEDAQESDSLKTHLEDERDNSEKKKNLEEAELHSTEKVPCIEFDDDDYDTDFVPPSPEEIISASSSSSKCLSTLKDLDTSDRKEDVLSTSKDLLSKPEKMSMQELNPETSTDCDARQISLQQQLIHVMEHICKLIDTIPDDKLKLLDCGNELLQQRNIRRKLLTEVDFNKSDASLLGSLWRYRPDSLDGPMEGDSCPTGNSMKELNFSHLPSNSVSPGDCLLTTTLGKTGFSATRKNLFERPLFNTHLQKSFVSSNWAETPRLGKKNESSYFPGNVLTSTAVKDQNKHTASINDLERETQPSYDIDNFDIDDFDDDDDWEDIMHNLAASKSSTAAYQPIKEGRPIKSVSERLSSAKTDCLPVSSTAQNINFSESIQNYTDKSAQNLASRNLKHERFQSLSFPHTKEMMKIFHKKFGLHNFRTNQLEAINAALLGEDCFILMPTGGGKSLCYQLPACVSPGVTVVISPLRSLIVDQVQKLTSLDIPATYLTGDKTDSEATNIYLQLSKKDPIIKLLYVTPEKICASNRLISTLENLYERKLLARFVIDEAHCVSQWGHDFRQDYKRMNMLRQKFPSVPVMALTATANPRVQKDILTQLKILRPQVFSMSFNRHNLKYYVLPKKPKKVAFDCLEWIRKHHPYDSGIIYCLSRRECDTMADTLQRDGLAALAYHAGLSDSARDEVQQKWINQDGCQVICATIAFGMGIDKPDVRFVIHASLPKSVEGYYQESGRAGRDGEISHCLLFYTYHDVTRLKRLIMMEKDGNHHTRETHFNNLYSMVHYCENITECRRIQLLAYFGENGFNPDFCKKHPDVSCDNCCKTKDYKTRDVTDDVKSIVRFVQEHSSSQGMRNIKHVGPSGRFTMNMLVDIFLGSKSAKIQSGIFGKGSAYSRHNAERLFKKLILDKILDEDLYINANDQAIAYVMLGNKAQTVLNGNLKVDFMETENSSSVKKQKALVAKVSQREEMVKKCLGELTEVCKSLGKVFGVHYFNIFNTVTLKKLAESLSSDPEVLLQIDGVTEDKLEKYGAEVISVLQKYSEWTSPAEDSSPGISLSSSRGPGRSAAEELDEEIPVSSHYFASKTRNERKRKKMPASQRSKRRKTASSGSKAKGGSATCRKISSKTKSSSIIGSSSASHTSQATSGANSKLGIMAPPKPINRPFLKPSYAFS
# Summary of the method: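 50 nM BLM preincubated 15 min at room temperature with compound in pH 8.0 Tris buffer containing 2.5 ug/ml poly(dI-dC); started with 200 nM TAMRA/BHQ-2 forked duplex and 2 mM ATP (final). Unwinding read as TAMRA fluorescence increase, two reads 2 h apart.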
# [18] = measured here: cell count channel max response
# [19] = measured here: lipid channel max response
Structure (SMILES),"activity change, negative = inhibition [1]","max response [1, 18]","max response [1, 19]",Potency [2],Potency [3],Potency [4],Potency [5],Potency [6],Potency [7],Potency [8],Potency [9],outcome [10],Potency [11],Potency [12],Potency [13],Potency [14],outcome [15],Potency [16],Potency [17]
OCC1O[C@H](O)C(Cl)C(O)C1O (stereo not given in full),0.529% (inactive),-14.2%,-14.7%,inactive,inactive,inactive,inactive,inactive,inactive,inactive,inactive,inactive,inactive,inactive,inactive,–,–,–,–
N.N.O=C(O)C1(C(=O)O)CCC1.[Pt],7.88% (inactive) and 0.357% (inactive),15.2% and -33.4%,23.7% and -31.2%,inactive,inactive,–,12.6 µM (active),–,inactive,10 µM (active),–,–,inactive,inactive,–,–,–,–,–
O=C1NC(O)=NC1(c1ccccc1)c1ccccc1,1.6% (inactive),-13.9%,-13.3%,inactive,inactive,inactive,inactive,inactive,inactive,inactive,inactive,–,inactive,inactive,inactive,inactive,inactive,–,–
O=C(/C=C/c1ccc(O)cc1)c1ccc(O)cc1O,6.63% (inactive) and 0.947% (inactive),1.72% and 46.2%,5.97% and 48.5%,inactive,–,7.94 µM (active),–,12.6 µM (active),–,10 µM (active),12.6 µM (active),–,inactive,inactive,inactive,10 µM (active),inactive,inactive,–
O=C(O)CNC(=O)C(CS)Cc1ccccc1 (stereo not given),0.149% (inactive),-2.09%,-2.71%,inactive,inactive,inactive,inactive,inactive,inactive,inactive,inactive,inactive,inactive,inactive,inactive,inactive,inactive,–,–
c1cnc2c(c1)ccc1cccnc12,–,–,–,inactive,–,2 µM (active),2 µM (active),2.51 µM (active),2 µM (active),1 µM (active),2 µM (active),–,inactive,inactive,inactive,1.58 µM (active),inactive,inactive,inactive
NC[C@@H]1O[C@H](C23CC4CC(CC(C4)C2)C3)Cc2c1ccc(O)c2O,–,–,–,inactive,inactive,2 µM (active),2.24 µM (active),3.16 µM (active),8.91 µM (active),2.24 µM (active),2.82 µM (active),–,–,inactive,inactive,2 µM (active),–,inactive,inactive
CC(C)(C=O)Cc1cc(C(C)(C)C)c(O)c(C(C)(C)C)c1,–,–,–,inactive,–,inactive,inactive,inactive,inactive,inactive,inactive,–,–,inactive,inactive,inactive,–,inactive,–
O=Nc1ccc2oc(=O)ccc2c1,–,–,–,inactive,inactive,–,11.2 µM (active),–,–,–,12.6 µM (active),–,–,inactive,–,12.6 µM (active),–,inactive,–
COc1ccc(NC(=O)/C=C/c2ccc(Cl)cc2)cc1,–,–,–,inactive,–,11.2 µM (active),11.2 µM (active),8.91 µM (active),–,10 µM (active),12.6 µM (active),–,inactive,inactive,inactive,10 µM (active),inactive,inactive,–
CCCCC/C=C\CC(O)/C=C/c1cccc(CC(O)CCCCO)n1 (stereo not given),–,–,–,inactive,inactive,–,14.1 µM (active),–,inactive,–,–,–,inactive,inactive,inactive,–,inactive,inactive,inactive
CC(=O)N[C@H](C(=O)O)C(C)(C)SN=O,–,–,–,inactive,inactive,inactive,inactive,inactive,inactive,inactive,inactive,inactive,inactive,inactive,inactive,inactive,inactive,inactive,inactive
Nc1nc(Cl)nc2c1ncn2[C@@H]1O[C@H](CO)[C@@H](O)[C@H]1O,5.13% (inactive),7.07%,14%,–,–,–,–,–,–,–,–,–,–,–,inactive,–,inactive,–,–
Nc1ccn([C@@H]2O[C@H](CO)[C@@H](O)[C@@H]2O)c(=O)n1,–,–,–,inactive,–,inactive,inactive,inactive,inactive,inactive,inactive,–,–,inactive,–,inactive,–,inactive,inactive
COC1=C(OC)C(=O)c2ccccc2C1=O,–,–,–,inactive,inactive,10 µM (active),10 µM (active),11.2 µM (active),–,11.2 µM (active),11.2 µM (active),–,inactive,inactive,inactive,8.91 µM (active),–,inactive,–
CCCCCCCC/C=C\CCCCCCCC(=O)NCCO,1.41% (inactive),18.9%,20.6%,–,–,2.51 µM (active),3.98 µM (active),7.94 µM (active),8.91 µM (active),2.51 µM (active),4.47 µM (active),–,–,inactive,inactive,3.55 µM (active),inactive,–,–
COc1ccccc1CNCCCCCCNCCCCCCCCNCCCCCCNCc1ccccc1OC,–,–,–,inactive,inactive,2.24 µM (active),0.891 µM (active),2.24 µM (active),4.47 µM (active),1 µM (active),2 µM (active),–,inactive,–,inactive,1.41 µM (active),inactive,inactive,17.8 µM (active)
CN1CCc2cccc3c2C1Cc1ccc(O)c(O)c1-3 (stereo not given),–,–,–,inactive,inactive,2.24 µM (active),2 µM (active),2.24 µM (active),6.31 µM (active),2.24 µM (active),2 µM (active),–,inactive,inactive,inactive,2.24 µM (active),inactive,inactive,inactive
